Growth data for nine molecules are collected here from PubChem BioAssay (NCI).

Each structure is given as a SMILES string. This is part of a sample that, as a whole, favours compounds with a hit. Of some 83,000 tested, about 20% had one in any assay.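 Method: cells in 96-well plates; compound added at one concentration; 48 h incubation; percent growth measured; values under 10 scored active.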 A number with no mark means an inactive call. Active and inactive are the calls of the source.

Test systems include SR leukemia; OVCAR-5 ovarian; OVCAR-4 ovarian; SK-OV-3 ovarian; IGROV1 ovarian; OVCAR-3 ovarian; HS 578T breast; NCI/ADR-RES ovarian; T-47D breast; BT-549 breast; MDA-MB-435 melanoma; SW-620 colon; MCF7 breast; HCT-116 colon; HCC-2998 colon; KM12 colon; OVCAR-8 ovarian.
Holding throughout (assay): NCI-60 one-dose screen, 48 h (100 = growth as untreated, 0 = no growth, -100 = all killed)
Holding throughout (conditions): 10 µM unless noted

With `CCCCS(=O)(=O)Oc1ccc(-c2nc(C)c(C(=O)OCC)s2)cc1C=O`, the growth was -14.3% (active) in the assay on SR leukemia; 94.5% in the assay on OVCAR-5 ovarian; 75.2% with OVCAR-4 ovarian; 109% in the assay on SK-OV-3 ovarian; 42.6% with IGROV1 ovarian; 65% in the assay on OVCAR-3 ovarian. Besides, the growth in the assay on HS 578T breast was 63.6%; with NCI/ADR-RES ovarian it was 69%; in the assay on T-47D breast, 80.6%; in the assay on BT-549 breast, 72.2%; in the assay with MDA-MB-435 melanoma, 37.1%; with SW-620 colon, 30.2%. For the same molecule, the growth is 35.6% in the assay on MCF7 breast, 8.67% (active) in the assay with HCT-116 colon, 94.4% in the assay with HCC-2998 colon and 57% in the assay with KM12 colon.

As to `COc1ccc(-c2nnc(SCC(=O)NC3=NN=C(c4ccccc4)CS3)o2)cc1`, the growth in the assay on SR leukemia was 86.6%; in the assay with OVCAR-8 ovarian, 83%; with OVCAR-5 ovarian it was 102%; in the assay with SK-OV-3 ovarian, 93.5%; with IGROV1 ovarian, 108%; with OVCAR-3 ovarian it was 107%. Besides, the growth was 97.3% in the assay with HS 578T breast; 104% in the assay with NCI/ADR-RES ovarian; 78.4% in the assay on T-47D breast; 104% with BT-549 breast; 97.1% in the assay on MDA-MB-435 melanoma; 98.3% in the assay with SW-620 colon. Moreover, the growth with MCF7 breast is 102%; with HCT-116 colon, 94.2%; in the assay on HCC-2998 colon it was 105%; in the assay on KM12 colon it was 102%.

As for `COc1ccc(C(=O)/C=C/C23c4ccccc4C(c4ccccc42)C2C(=O)NC(=O)C23)cc1` (stereo unspecified), the growth was 75.5% with SR leukemia; 88.3% with OVCAR-8 ovarian; 91.4% with OVCAR-5 ovarian; 88.5% in the assay with OVCAR-4 ovarian; 98.8% in the assay with IGROV1 ovarian; 95.9% in the assay with OVCAR-3 ovarian. Also, the growth in the assay on HS 578T breast is 77.6%; in the assay with NCI/ADR-RES ovarian, 90.1%; with T-47D breast, 86.2%; in the assay on BT-549 breast, 97.1%; in the assay with MDA-MB-435 melanoma, 101%; in the assay on SW-620 colon, 110%. For the same molecule, the growth in the assay on MCF7 breast is 89%; in the assay with HCT-116 colon, 83.2%; in the assay with HCC-2998 colon it was 100%; in the assay on KM12 colon, 97.3%.

On to `O=C(CC12CC3CC(CC(C3)C1)C2)NCCOCCOCCNC(=O)c1cc2c(o1)C(=O)c1ccccc1C2=O`, for which the growth is 9.52% (active) in the assay with SR leukemia; -2.31% (active) with OVCAR-8 ovarian; -96.9% (active) in the assay on OVCAR-5 ovarian; -99.1% (active) in the assay on OVCAR-4 ovarian; -43.9% (active) with IGROV1 ovarian; -40.8% (active) in the assay on OVCAR-3 ovarian. Besides, the growth with HS 578T breast was -24.6% (active); in the assay on NCI/ADR-RES ovarian, -24.6% (active); in the assay on T-47D breast, -11.8% (active); in the assay on BT-549 breast it was -93.7% (active); in the assay on MDA-MB-435 melanoma, -97.7% (active); in the assay with SW-620 colon it was -28.4% (active). The growth in the assay with MCF7 breast is -68.4% (active); in the assay on HCT-116 colon it was -8.18% (active); with HCC-2998 colon it was -86.9% (active); in the assay with KM12 colon it was -23.9% (active).

Consider `Cc1[nH]c(-c2nc3ccccc3[nH]2)c(C)c1C(=O)N1CCc2sccc2C1`, for which the growth with SR leukemia was 97.7%; in the assay with OVCAR-8 ovarian it was 91.2%; in the assay on OVCAR-5 ovarian, 83.5%; in the assay with OVCAR-4 ovarian, 83.3%; in the assay with IGROV1 ovarian, 98.5%; in the assay on OVCAR-3 ovarian it was 95%. Further, the growth in the assay on HS 578T breast was 87.7%; in the assay on NCI/ADR-RES ovarian it was 93.2%; with T-47D breast it was 72.9%; in the assay with BT-549 breast, 94.1%; with MDA-MB-435 melanoma, 94.9%; with SW-620 colon, 89%. Also, the growth in the assay with MCF7 breast was 90.2%; in the assay with HCT-116 colon, 92.6%; with HCC-2998 colon, 110%; with KM12 colon, 97.6%.

Consider `N=C(N)c1ccc(-c2ccc(-c3ccc(Cl)c(Cl)c3)o2)nc1`, for which the growth was 1.79% (active) with SR leukemia; -16.1% (active) with OVCAR-8 ovarian; 39% in the assay with OVCAR-5 ovarian; -68.4% (active) in the assay with OVCAR-4 ovarian; 22.3% in the assay on IGROV1 ovarian; -80.8% (active) in the assay with OVCAR-3 ovarian. In addition, the growth is 94.8% in the assay on HS 578T breast; 32.2% in the assay with NCI/ADR-RES ovarian; 85.9% in the assay with T-47D breast; 94.9% in the assay with BT-549 breast; -52.1% (active) with MDA-MB-435 melanoma; -69.8% (active) in the assay with SW-620 colon. Further, the growth in the assay on MCF7 breast was -76.8% (active); in the assay on HCT-116 colon, -57.8% (active); in the assay on HCC-2998 colon, 77.8%; in the assay with KM12 colon, -15% (active).

As to `COc1ccc(/C=C(\C#N)n2nnc3ccccc32)cc1`, the growth in the assay with SR leukemia is 27%; with OVCAR-8 ovarian, 19.6%; with OVCAR-5 ovarian it was -13.4% (active); with OVCAR-4 ovarian it was 35.1%; in the assay with IGROV1 ovarian it was 7.84% (active); in the assay on OVCAR-3 ovarian, -66.4% (active). For the same molecule, the growth with HS 578T breast is -0.28% (active); in the assay on NCI/ADR-RES ovarian, 0.0544% (active); with T-47D breast, 50.1%; in the assay on BT-549 breast it was 21.6%; in the assay on MDA-MB-435 melanoma, -40.1% (active); in the assay with SW-620 colon, 12.8%. In addition, the growth is 9.96% (active) in the assay with MCF7 breast, 4.97% (active) in the assay on HCT-116 colon, -2.35% (active) in the assay with HCC-2998 colon and 1.79% (active) in the assay with KM12 colon.

For `Nc1c(C(=O)Nc2ccccc2)sc2nc3c(cc12)CCCCCC3`, the growth in the assay on SR leukemia was 12.6%; in the assay on OVCAR-8 ovarian it was 16.4%; in the assay with OVCAR-5 ovarian, 15.3%; in the assay with SK-OV-3 ovarian, -4.37% (active); in the assay with IGROV1 ovarian it was 15.3%; with OVCAR-3 ovarian, -34.8% (active). The growth with HS 578T breast is 22.8%; with NCI/ADR-RES ovarian, 1.41% (active); in the assay with T-47D breast, 38.2%; in the assay on MDA-MB-435 melanoma, -17% (active); in the assay with SW-620 colon, 27.5%; in the assay with MCF7 breast it was 12.1%. The growth was 2.39% (active) with HCT-116 colon, 13.4% with HCC-2998 colon and 15.8% in the assay with KM12 colon.

Regarding `N=c1ccn2c(n1)OC1C(O)C(CO)OC12` (stereo unspecified), the growth in the assay with SR leukemia was 181%; with OVCAR-8 ovarian, 28.8%; with OVCAR-5 ovarian it was 71.2%; with SK-OV-3 ovarian, 47%; in the assay on IGROV1 ovarian, 12.6%; in the assay on OVCAR-3 ovarian it was 67.1%. The growth is 85.2% in the assay on HS 578T breast; 31.8% in the assay with NCI/ADR-RES ovarian; 61% in the assay on T-47D breast; 44.9% in the assay on BT-549 breast; 46.8% with MDA-MB-435 melanoma; 14.9% with MCF7 breast. In addition, the growth in the assay on HCT-116 colon is 18.3%; with KM12 colon it was 50.6%.
